Results taken from PubChem BioAssay (Tox21).
Values joined by “and” are separate entries in the source; they are usually repeats but may differ in a detail not shown here. Equal values may be shown once. Results filed as inconclusive are left out. Where a structure was tested more than once in an assay, its records may differ in their call. Active and inactive are the calls of the source. Unless noted, calls come from the whole dose curve; as a rule, active = well fitted curve in the direction sought with a large enough effect in the repeat runs; inconclusive = weak or mixed curves; inactive = no such curve, though single readings can be large; an effect the other way counts as inactive or inconclusive.

Key:
[1] = qHTS assay to identify small molecule agonists of the vitamin D receptor (VDR) signaling pathway - cell viability counter screen (AID 743224); note: nearly all actives have a fitted effect of over 50% in size; note: potency is the fitted concentration of half-maximal effect
How it was run: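 Counter screen for cytotoxicity: VDR-bla cells at 2,000 cells/well, 16 h compound exposure, then CellTiter-Glo luminescence after the beta-lactamase measurement.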

[2] = qHTS assay to identify small molecule antagonists of the vitamin D receptor (VDR) signaling pathway - cell viability counter screen (AID 743225); note: nearly all actives have a fitted effect of over 50% in size
How it was run: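 VDR-bla HEK 293T cells, 4 h pre-incubation at 37C, then compound plus 1-alpha,25-dihydroxyvitamin D3 (3 nM final) for 16 h. After the beta-lactamase FRET read, CellTiter-Glo was added to the same wells; luminescence after 30 min at room temperature.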

[3] = qHTS assay to identify small molecule agonists of the NFkB signaling pathway (AID 1159509; active = well fitted curve in the direction sought with a large enough effect in the signal ratio in the repeat runs, not every such curve was filed as active; the % refers to the signal ratio; note: series mostly up to about 61 µM)
How it was run: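 Readout: FRET fluorescence, 405 nm excitation, 460/530 nm emission; beta-lactamase expression disrupts FRET. Cells: ME-180 stably carrying NF-kB-driven bla reporter. Compound exposure 5 hr, 37 C, 5% CO2.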

[4] = qHTS assay to identify small molecule agonists of the NFkB signaling pathway - cell viability counter screen (AID 1159515; calls by dose curve; note: series mostly up to about 61 µM; nearly all actives have a fitted effect of over 55% in size)
How it was run: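 Counter screen run alongside the NFkB-bla agonist assay: ME-180 reporter cells exposed to compounds for 5 hr, then lysed with CellTiter-Glo in the same wells. Luminescence, read after 30 min, reflects viable cells.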

[5] = qHTS assay to identify small molecule agonists of the endoplasmic reticulum stress response signaling pathway (AID 1159516; active = well fitted activation curve with a large enough effect in the signal ratio in the repeat runs, not every such curve was filed as active; the % refers to the signal ratio)
How it was run: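 For this screen, HeLa cells stably carrying beta-lactamase under the ER stress response element received test compounds, positive controls or DMSO for 5 hr at 37 C; B/G FRET substrate was then added and dual-wavelength emission recorded.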

[6] = qHTS assay to identify small molecule agonists of the endoplasmic reticulum stress response signaling pathway - cell viability counter screen (AID 1159517; calls by dose curve; note: series mostly up to about 61 µM; nearly all actives have a fitted effect of over 50% in size)
How it was run: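 Steps: seed 1,500 ESRE-bla HeLa cells per well; incubate overnight at 37 C, 5% CO2; add compounds in DMSO for 5 hr; run FRET substrate 2 hr RT; add CellTiter-Glo, wait 30 min, read luminescence.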

[7] = qHTS assay to identify small molecule antagonists of the retinoid-related orphan receptor gamma (ROR-gamma) signaling pathway - cell viability counter screen (AID 1159520); note: nearly all actives have a fitted effect of over 50% in size
How it was run: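 Tet-on ROR gamma CHO cells were given compounds for 2 hr, then doxycycline hyclate at 1 uM final, and incubated 16 hr at 37 C. Viability was measured as ATP content by CellTiter-Glo luminescence.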

[8] = molecular target: Nuclear receptor ROR-gamma (Homo sapiens) (UniProt P51449); assay: qHTS assay to identify small molecule antagonists of the retinoid-related orphan receptor gamma (ROR-gamma) signaling pathway (AID 1159521; note: nearly all actives have a fitted effect of over 50% in size; note: potency is the fitted concentration of half-maximal effect)
How it was run: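 Tet-on RORγ CHO cells carrying a ROR response element–luciferase reporter were pretreated with compounds for 2 h, then induced with 1 uM (final) doxycycline hyclate for 16 h at 37 C. Antagonism was read as decreased ONE-Glo luminescence.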

[9] = qHTS assay to identify small molecule agonists of the AP-1 signaling pathway (AID 1159526; calls by dose curve)
[10] = qHTS assay to identify small molecule agonists of the RXR signaling pathway - cell viability counter screen (AID 1159529); note: nearly all actives have a fitted effect of over 50% in size; note: potency is the fitted concentration of half-maximal effect
How it was run: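 RXR-alpha-UAS-bla HEK 293T cells in medium with 2% charcoal-stripped FBS were preincubated 5 hr, then exposed to compounds for 16 hr at 37 C. Viability was read as CellTiter-Glo luminescence after 30 min at room temperature.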

[11] = qHTS assay to identify small molecule antagonists of the retinoid acid receptor (RAR) signaling pathway - cell viability counter screen (AID 1159551); note: nearly all actives have a fitted effect of over 35% in size
How it was run: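 Measured by luminescent ATP detection, viability reflects C3RL4 cells treated 6 h at 37 C with test chemicals in the presence of 1 uM (final) retinol.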

[12] = qHTS assay to identify small molecule antagonists of the retinoic acid receptor (RAR) signaling pathway (AID 1159552; note: nearly all actives have a fitted effect of over 50% in size; note: potency is the fitted concentration of half-maximal effect)
How it was run: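 RARE-luc C3RL4 cells; cpds + 1 uM (final) retinol, 6 hr, 37 C/5% CO2; luciferase reagent, 30 min RT, luminescence readout. Inhibitors of retinol-driven signal scored.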

[13] = qHTS assay to identify small molecule agonists of the retinoic acid receptor (RAR) signaling pathway (AID 1159553); note: potency is the fitted concentration of half-maximal effect
How it was run: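 6 hr compound exposure (DMSO vehicle) of overnight-plated C3RL4 RARE-luc cells at 37 C; luminescence quantified after 30 min RT with luciferase reagent.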

[14] = qHTS assay to identify small molecule antagonists of the estrogen related receptor (ERR) signaling pathway from Tox21 library - cell viability counter screen (AID 1224834); note: nearly all actives have a fitted effect of over 30% in size; note: potency is the fitted concentration of half-maximal effect
How it was run: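 Seeded ERR cells were rested 6 h at 37 C/5% CO2 before compounds, positive and negative controls or DMSO were added. Incubation continued for 17.5 h, and viability was then quantified by CellTiter-Fluor fluorescence.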

[15] = molecular target: Luciferin 4-monooxygenase (Photinus pyralis) (UniProt P08659); assay: qHTS assay to identify small molecule inhibitors of firefly luciferase (AID 1224835); note: nearly all actives have a fitted effect of over 25% in size; note: potency is the fitted concentration of half-maximal effect
How it was run: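 Biochemical qHTS: compounds run as interplate titrations against purified firefly enzyme, with D-luciferin and ATP each at its KM concentration. Light output recorded by CCD imaging.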

[16] = qHTS assay to identify small molecule agonists of the constitutive androstane receptor (CAR) signaling pathway - cell viability counter screen (AID 1224836); note: series mostly up to about 92 µM; nearly all actives have a fitted effect of over 45% in size
How it was run: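 HepG2 cells stably carrying hCAR and a CYP2B6-2.2kb reporter were plated 4 h, then given compounds at 15 concentrations plus PK11195 (final 0.75 uM). After 23 h at 37 C, viability was read by CellTiter-Fluor fluorescence.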

[17] = molecular target: Retinoic acid receptor RXR-alpha (Homo sapiens) (UniProt P19793); assay: qHTS assay to identify small molecule agonists of the RXR signaling pathway (AID 1159527; calls by dose curve; note: nearly all actives have a fitted effect of over 35% in size)
How it was run: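 GeneBLAzer RXR-alpha-UAS-bla HEK 293T cells in medium with 2% charcoal-stripped FBS, pre-incubated 5 hr at 37 C, then exposed to compounds 16 hr. Beta-lactamase reporter read by FRET substrate, 2 hr room temperature, 460/530 nm emission.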

[18] = qHTS assay to identify small molecule agonists of the AP-1 signaling pathway - cell viability counter screen (AID 1159525; calls by dose curve; note: nearly all actives have a fitted effect of over 55% in size; note: potency is the fitted concentration of half-maximal effect)
How it was run: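 Same-well cytotoxicity counter screen of the Tox21 10K library in ME-180 cells. The readout is ATP-dependent luminescence after 5 h compound treatment. Data are normalised to DMSO and tetra n-octyl ammonium bromide controls.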

[19] = qHTS assay to identify small molecule antagonists of the estrogen related receptor (ERR) signaling pathway - cell viability counter screen (AID 1224818); note: series mostly up to about 46 µM
How it was run: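 Compounds dissolved in DMSO were applied to ERR cells seeded at 2,000 per well 6 h earlier. Cell viability followed 17.5 h later via 30-min CellTiter-Fluor fluorescence.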

[20] = qHTS assay to identify small molecule antagonists of the estrogen related receptor signaling pathway with the pleiotropic PPARgamma coactivator (PGC) cell viability counter screen (AID 1224822; note: series mostly up to about 46 µM)
How it was run: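 Counter screen for cell viability: PGC/ERR cells, 6 h pre-incubation after plating, 17.5 h compound exposure at 37 C, fluorescence from CellTiter-Fluor after 30 min.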

Measured: Potency

Retinoic acid receptor RXR-alpha (Homo sapiens), sequence (P19793 whole entry, looked up): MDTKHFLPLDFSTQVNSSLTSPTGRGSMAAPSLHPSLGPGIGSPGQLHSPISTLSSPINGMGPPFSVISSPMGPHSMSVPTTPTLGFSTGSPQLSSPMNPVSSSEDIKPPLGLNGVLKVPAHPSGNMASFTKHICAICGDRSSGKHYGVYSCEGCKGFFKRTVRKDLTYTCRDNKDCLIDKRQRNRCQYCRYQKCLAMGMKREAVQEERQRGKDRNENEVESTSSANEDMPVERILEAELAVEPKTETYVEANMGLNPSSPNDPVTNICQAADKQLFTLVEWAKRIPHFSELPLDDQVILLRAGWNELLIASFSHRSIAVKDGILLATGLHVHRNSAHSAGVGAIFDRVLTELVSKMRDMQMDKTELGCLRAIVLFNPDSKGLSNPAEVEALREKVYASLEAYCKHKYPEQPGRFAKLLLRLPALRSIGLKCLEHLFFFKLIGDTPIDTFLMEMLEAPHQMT
Luciferin 4-monooxygenase (Photinus pyralis), sequence (P08659 whole entry, looked up): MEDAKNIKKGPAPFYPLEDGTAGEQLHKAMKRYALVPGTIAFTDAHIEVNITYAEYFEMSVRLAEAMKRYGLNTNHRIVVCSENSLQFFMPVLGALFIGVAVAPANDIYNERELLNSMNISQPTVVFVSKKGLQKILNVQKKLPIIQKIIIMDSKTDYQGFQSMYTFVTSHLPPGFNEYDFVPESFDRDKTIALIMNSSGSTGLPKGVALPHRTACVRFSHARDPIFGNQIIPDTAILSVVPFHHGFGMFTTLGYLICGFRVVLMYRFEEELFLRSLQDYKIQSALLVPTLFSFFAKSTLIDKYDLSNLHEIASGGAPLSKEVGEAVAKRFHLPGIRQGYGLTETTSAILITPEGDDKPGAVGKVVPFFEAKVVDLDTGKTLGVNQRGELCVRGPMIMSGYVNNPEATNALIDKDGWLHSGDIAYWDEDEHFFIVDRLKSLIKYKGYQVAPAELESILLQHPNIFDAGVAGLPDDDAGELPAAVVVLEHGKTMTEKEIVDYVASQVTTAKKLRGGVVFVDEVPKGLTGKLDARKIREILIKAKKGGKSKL

c1c[nH]cn1
not listed: [17] | [18] | [19] | [20]
inactive: all other assays above

FC(F)(F)c1ccc(Cl)c(Cl)c1
not listed: [12] | [13] | [18] | [19] | [20]
inactive: all other assays above

Cc1cc(C)c(C)cc1C
not listed: [19] | [20]
inactive: all other assays above

O=[N+]([O-])c1ccc(/C=C/c2ccc([N+](=O)[O-])cc2S(=O)(=O)O)c(S(=O)(=O)O)c1
not listed: [12] | [13] | [19] | [20]
inactive: all other assays above

COc1ccc(Nc2ccccc2)c(C)c1
not listed: [12] | [13] | [19] | [20]
inactive: all other assays above

Nc1ccccc1[N+](=O)[O-]
not listed: [13] | [19] | [20]
inactive: all other assays above

CCN(CC)c1ccc(C(=O)c2ccccc2C(=O)O)c(O)c1
active: [13] 10.9 µM and 34.4 µM | [15] 28.4 µM and 25.2 µM
not listed: [17] | [19] | [20]
inactive: all other assays above

CC(C)(N)CO
not listed: [12] | [13] | [19] | [20]
inactive: all other assays above

COS(C)(=O)=O
not listed: [12] | [13] | [17] | [19] | [20]
inactive: all other assays above

CCCCCCCCCCCCOCCO
active: [15] 25.2 µM and 30.9 µM
not listed: [7] | [13] | [17] | [19] | [20]
inactive: all other assays above

CCCCC(CC)COC(=O)C(C#N)=C(c1ccccc1)c1ccccc1 (stereo unspecified)
active: [12] 30.6 µM
not listed: [8] | [17] | [19] | [20]
inactive: all other assays above

CCOC(=O)NNc1nncc2ccccc12
not listed: [8] | [19] | [20]
inactive: all other assays above

CN(C)CCC(c1ccc(Cl)cc1)c1ccccn1 (stereo unspecified)
48.7 µM (active) and inactive: [14]
active: [10] 55.1 µM
not listed: [8] | [9] | [12] | [13] | [15]
inactive: all other assays above

N[C@@H](Cc1cc(I)c(Oc2cc(I)c(O)c(I)c2)c(I)c1)C(=O)O
not listed: [8] | [19] | [20]
inactive: all other assays above

CCCCCC1=CCCC1=O
not listed: [7] | [8] | [18] | [19] | [20]
inactive: all other assays above

CCCCCCCCC/C=C/CC1CC(=O)OC1=O (stereo unspecified)
active: [15] 71.3 µM
not listed: [7] | [8] | [12] | [13] | [19] | [20]
inactive: all other assays above

COc1cc(Cc2cnc(N)nc2N)cc(OC)c1OC
not listed: [8] | [17] | [18]
inactive: all other assays above

CC1=CCC2CC1C2(C)C (stereo unspecified)
not listed: [7] | [18] | [19] | [20]
inactive: all other assays above

CCCC(C)=O
not listed: [7] | [18] | [19] | [20]
inactive: all other assays above

CC(=O)Nc1cccc(O)c1
not listed: [7] | [8] | [18] | [19] | [20]
inactive: all other assays above

OCCOCCN1CCN(C2=Nc3ccccc3Sc3ccccc32)CC1
not listed: [7] | [8] | [15] | [17] | [19] | [20]
inactive: all other assays above

CCC(O)OC(O)CC (stereo unspecified)
not listed: [8] | [18] | [19] | [20]
inactive: all other assays above

COc1ccc(Cl)cc1C(=O)NCCc1ccc(S(=O)(=O)NC(=O)NC2CCCCC2)cc1
not listed: [7] | [15] | [17] | [18]
inactive: all other assays above

C=C(C)C(=O)O[C@H]1C[C@@H]2CC[C@@]1(C)C2(C)C
15.4 µM (active) and inactive: [10]
963 nM (active) and inactive: [8]
4.87 µM (active) and inactive: [18]
8.58 µM (active) and inactive: [14]
19.9 µM (active) and inactive: [15]
not listed: [7] | [12] | [13] | [16] | [19] | [20]
inactive: all other assays above

Cc1cnc(C(=O)NCCc2ccc(S(=O)(=O)NC(=O)NC3CCCCC3)cc2)cn1
not listed: [8] | [12] | [17]
inactive: all other assays above

ON=C1CCCCC1
inactive and 38.9 µM (active): [1]
not listed: [7] | [17] | [19] | [20]
inactive: all other assays above

CCCCCCCCCCCCCCO
active: [15] 22.7 µM
not listed: [8] | [12] | [13] | [19] | [20]
inactive: all other assays above

CCc1ccc(CCOc2ccc(CC3SC(=O)NC3=O)cc2)nc1 (stereo unspecified)
active: [15] 31.7 µM and 24.5 µM
not listed: [7] | [8] | [12] | [13] | [17] | [19] | [20]
inactive: all other assays above

CCCCOC(=O)COc1ccc(Cl)cc1Cl
19.5 µM (active) and inactive: [8]
active: [15] 9.05 µM and 10 µM
not listed: [6] | [19] | [20]
inactive: all other assays above

C=CCOC(=O)c1ccccc1C(=O)OCC=C
not listed: [7] | [17] | [19] | [20]
inactive: all other assays above

CC(=O)c1ccccc1
not listed: [8] | [12] | [13] | [19] | [20]
inactive: all other assays above

O=C(O)c1ccccc1C(c1ccc(O)cc1)c1ccc(O)cc1
not listed: [7] | [19] | [20]
inactive: all other assays above

OCC(CO)(CBr)CBr
not listed: [7] | [19] | [20]
inactive: all other assays above

CC(c1cc2ccccc2s1)N(O)C(N)=O (stereo unspecified)
not listed: [7] | [8] | [12] | [13] | [19] | [20]
inactive: all other assays above
